A short description of experiment [1]: ATG_NFI_CIS: Attagene CIS-FACTORIAL HepG2 Assay for human Nuclear Factor I (NFI) (AID 2282989). The settings on record: HepG2 cis-regulatory reporter, NFI response element transcription; actives raise or lower the signal. The method in brief: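 HepG2, transient MRTU, 24 h exposure; RNA→cDNA→PCR→FAM label→HpaI→CE fluorescence. Bidirectional fit, DMSO = baseline.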

The nature of experiment [2]: ATG_NF_kB_CIS: Attagene CIS-FACTORIAL HepG2 Assay for human Nuclear Factor Kappa B (NF-kB) (AID 2282991). The settings on record: HepG2 Attagene cis-factorial NF-kB reporter mRNA; actives raise or lower the signal. The method in brief:
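HepG2 cells transfected with cis-promoter-driven reporter units, so endogenous transcription factor activity is measured. Reporter mRNA quantified 24 h after dosing by RT-PCR and capillary electrophoresis, with bidirectional fitting against DMSO.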

Experiment [3] is described as follows: ATG_NRF2_ARE_CIS: Attagene CIS-FACTORIAL HepG2 Assay for human Nuclear Factor Erythroid 2 Related Factor 2 (NFR2) response to Antioxidant Response Elements (ARE) (AID 2282992).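 As to AC50: reporter mRNA level measured by RT-PCR and capillary electrophoresis fluorescence.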 Conditions: HepG2 Attagene ARE/NRF2 reporter, transcription factor activity; actives raise or lower the signal. The method in brief: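 Cis-factorial assay: transfected HepG2 reporter library, 24 h dosing, mRNA readout via RT-PCR/CE; DMSO-referenced bidirectional analysis.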

Experiment [4] can be described thus: ATG_Oct_MLP_CIS: Attagene CIS-FACTORIAL HepG2 Assay for human Octamer-Binding Transcription Factor (Oct) (AID 2282993). The settings on record: HepG2 Attagene cis-factorial Oct reporter, mRNA; actives raise or lower the signal. The method in brief: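 Multiplexed cis-reporter assay in human liver HepG2 cells, 24 h incubation. Reporter RNA amplified and labelled, then resolved by capillary electrophoresis; DMSO serves as negative control and baseline.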

Experiment [5] deals with Cellular tumor antigen p53 (Homo sapiens) (UniProt P04637). Kind of experiment: ATG_p53_CIS: Attagene CIS-FACTORIAL HepG2 Assay for human p53 Transcription Factor (AID 2282994). The settings on record: HepG2 p53 cis-element reporter, Attagene mRNA; actives raise or lower the signal. In a few lines:
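Using HepG2 hepatoma cells carrying cis-acting multiplexed reporters, mRNA induction is detected after a 24 h exposure. Gain- and loss-of-signal responses are fitted relative to DMSO-treated cells.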

In experiment [6] the target is human Peroxisome Proliferator-activated Receptor alpha (PPARa), PPARA (gene 5465) (UniProt Q07869). The experiment in a line: ATG_PPARa_TRANS: Attagene TRANS-FACTORIAL HepG2 Assay for human Peroxisome Proliferator-activated Receptor alpha (PPARa) (AID 2283001; active = hit-call score of the fitted dose curve at least 0.9, where 1 is the maximum;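 as to AC50: potency for gain of reporter signal over DMSO so agonist or activator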). The method in brief: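 Read-out is fluorescence of reporter cDNA fragments resolved by capillary electrophoresis after RT-PCR. Human HepG2 liver cells carried transfected PPARa-Gal4 chimera and GAL4-UAS reporter units, treated 24 h; activity scored as increase over DMSO.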

A short description of experiment [7]: BSK_3C_TissueFactor: BioMAP Diversity Plus: 3C Assay for Tissue Factor Biomarker Activity (AID 2282997). Conditions: BioMAP 3C HUVEC, tissue factor biomarker readout; actives raise or lower the signal. The method in brief: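 Dosing of human umbilical vein endothelial cells preceded a 24 h incubation. Tissue Factor was then read by ELISA, with increases and decreases both scored relative to DMSO controls.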

A short description of experiment [8]: BSK_3C_uPAR: BioMAP Diversity Plus: 3C Assay for Urokinase-type plasminogen activator receptor (uPAR) Biomarker Activity (AID 2282998). Conditions: BioMAP 3C HUVEC, uPAR biomarker ELISA; actives raise or lower the signal. The method in brief: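 Dose primary human umbilical vein endothelial cells, incubate 24 h, measure cell-surface uPAR by ELISA, then fit the signal in both directions against the DMSO negative control.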
For orientation: ELISA stands for enzyme-linked immunosorbent assay.

A short description of experiment [9]: BSK_4H_Eotaxin3: BioMAP Diversity Plus: 4H Assay for Eotaxin 3 Biomarker Activity (AID 2283000).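 As to outcome: CCL26 protein level quantified by ELISA in parallel with SRB cytotoxicity check.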 The settings on record: primary human endothelial cells (HUVEC); actives raise or lower the signal. The method in brief: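 Human umbilical vein endothelial cells (BSK_4H system) dosed with test chemical; Eotaxin-3 (CCL26) measured by ELISA 24 h after dosing. Bidirectional curve fitting relative to DMSO negative control as baseline.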

Results filed as inconclusive are left out. The source made the active and inactive calls. The calls were made as follows, unless noted: active = hit-call score of the fitted dose curve at least 0.9, where 1 is the maximum; inactive = score below 0.9.

These results are taken from PubChem BioAssay (EPA / NIEHS).

Cellular tumor antigen p53 (Homo sapiens), sequence (P04637 whole entry, looked up): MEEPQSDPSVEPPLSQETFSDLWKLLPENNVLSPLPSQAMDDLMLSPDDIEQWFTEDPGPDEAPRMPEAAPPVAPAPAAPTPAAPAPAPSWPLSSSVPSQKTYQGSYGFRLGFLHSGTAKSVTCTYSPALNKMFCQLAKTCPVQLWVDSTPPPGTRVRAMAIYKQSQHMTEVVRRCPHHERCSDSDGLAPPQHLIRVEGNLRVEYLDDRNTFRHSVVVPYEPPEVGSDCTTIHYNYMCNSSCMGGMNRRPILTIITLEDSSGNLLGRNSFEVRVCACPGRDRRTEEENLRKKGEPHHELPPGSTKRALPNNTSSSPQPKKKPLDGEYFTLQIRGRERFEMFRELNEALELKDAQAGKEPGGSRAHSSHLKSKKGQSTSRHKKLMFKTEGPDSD
human Peroxisome Proliferator-activated Receptor alpha (PPARa), PPARA (gene 5465), sequence (Q07869 whole entry, looked up, the tested form may be a part): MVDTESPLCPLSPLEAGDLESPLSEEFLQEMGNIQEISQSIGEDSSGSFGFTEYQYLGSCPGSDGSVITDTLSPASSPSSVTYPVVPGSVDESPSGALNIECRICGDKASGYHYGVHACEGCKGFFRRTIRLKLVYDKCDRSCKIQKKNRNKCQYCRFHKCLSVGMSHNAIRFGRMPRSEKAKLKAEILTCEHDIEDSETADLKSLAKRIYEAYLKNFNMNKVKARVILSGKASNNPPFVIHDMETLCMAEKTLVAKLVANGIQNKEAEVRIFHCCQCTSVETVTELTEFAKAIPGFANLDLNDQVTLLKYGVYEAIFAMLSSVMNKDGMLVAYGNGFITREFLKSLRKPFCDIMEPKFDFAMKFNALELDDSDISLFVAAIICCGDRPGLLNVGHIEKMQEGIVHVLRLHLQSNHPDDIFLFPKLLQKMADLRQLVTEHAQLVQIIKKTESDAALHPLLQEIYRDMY

For `C=C(C)CCO`, the call in experiment [1], in [2], in experiment [3], in experiment [4] and in experiment [5] was inactive.

As to `O=C(OCC1CCC2OC2C1)C1CCC2OC2C1` (configuration not stated), the outcome in experiment [1], in experiment [2], in experiment [3] and in experiment [4] was inactive.

One may read the AC50 as the midpoint of the concentration-response curve, whichever way the signal moves. Regarding `CC(C)c1ccc2c(C(C)C)cc(C(C)C)c(S(=O)(=O)O)c2c1`, the outcome in experiment [1], in experiment [5] and in [6] was inactive. In addition, the half-maximal activity concentration (AC50) in experiment [3] was 25.9 µM (active).

As to `NC(=O)OCC(COC(N)=O)c1ccccc1`, the result in experiment [1], in experiment [2], in experiment [3] and in experiment [6] was inactive.

As to `CCCCCC(C)O` (configuration not stated), the molecule was classed as inactive in [1], in experiment [2] and in experiment [3].

In the case of `N[C@H]1C(O)O[C@H](CO)[C@H](O)[C@@H]1O` (some centres not stated), the result in experiment [1], in experiment [3], in experiment [4] and in experiment [5] was inactive.

For `CCc1c(C(=O)O)c(=O)cnn1-c1ccc(Cl)cc1`, the result in [1], in experiment [2], in experiment [3], in experiment [4], in [5] and in [6] was inactive.

Turning to `CCC(CC)C(=O)O`, the result in experiment [1], in [2], in [3], in experiment [4], in experiment [5] and in experiment [6] was inactive.

With `Cc1cc(C)c(C(=O)O)c(C)c1`, the result in experiment [1], in experiment [2], in [4] and in experiment [5] was inactive. Moreover, the half-maximal activity concentration (AC50) in experiment [6] is 33.7 µM (active).

For the molecule `CC(C)C(=O)C(C)C`, the result in [1], in experiment [2], in experiment [5], in experiment [7], in experiment [8] and in experiment [9] was inactive. Besides, the half-maximal activity concentration (AC50) in experiment [3] was 27.1 µM (active); in experiment [4], 29.2 µM (active).

Turning to `COc1ccc(-c2coc3cc(O)ccc3c2=O)cc1`, the result in experiment [1], in experiment [2], in [3], in experiment [4], in experiment [5] and in [6] was inactive.

In the case of `CC(C)(C)C1CCCCC1=O` (configuration not stated), the outcome in experiment [1], in experiment [2], in experiment [3], in experiment [4] and in experiment [6] was inactive.

With `Cc1ccc2c(c1)C(=O)c1ccccc1C2=O`, the molecule was called inactive in [1] and in [5]. Moreover, the AC50 in experiment [2] is 6.48 µM (active); in [3], 10.5 µM (active).

As for `C=CC(=O)NC(C)(C)CS(=O)(=O)O`, the outcome in [1], in [2], in experiment [3], in experiment [4] and in experiment [5] was inactive.

For the molecule `N=c1ccn2c(n1)O[C@H]1[C@H](O)[C@@H](CO)O[C@H]12`, the molecule was classed as inactive in [1], in experiment [2], in experiment [3], in experiment [4], in [5] and in experiment [6].

Consider `O=C1OC(=O)c2cc(Oc3ccc4c(c3)C(=O)OC4=O)ccc21`, for which the call in [1], in experiment [2], in experiment [3], in [4], in [5] and in experiment [6] was inactive.

`O=[N+]([O-])c1ccc(CO)cc1`: the call in experiment [1], in [2], in experiment [4], in experiment [5] and in experiment [6] was inactive.

Take `O=C1C(N(CO)C(=O)NCO)N(CO)C(=O)N1CO` (configuration not stated): the outcome in experiment [1], in experiment [3], in experiment [4], in experiment [5] and in experiment [6] was inactive.

In the case of `FC(F)(F)C(=NOCC1OCCO1)c1ccc(Cl)cc1`, the call in experiment [1], in [2], in experiment [3], in [4], in experiment [5] and in experiment [6] was inactive.

`CC(C)=CC1CC(C)CCO1` (configuration not stated): the outcome in experiment [1], in [2], in experiment [5] and in [6] was inactive.

For `CC(C)c1ccc(C#N)cc1`, the outcome in experiment [1], in [2], in experiment [3], in [4], in experiment [5] and in [6] was inactive.

As to `C=C(C)C(=O)OCCOc1ccccc1`, the call in [1], in experiment [4] and in experiment [6] was inactive. Moreover, in experiment [3], the AC50 is 67.1 µM (active).

With `COC(=O)C1=C(C)NC(C)=C(C(=O)OCC(C)C)C1c1ccccc1[N+](=O)[O-]` (configuration not stated), the result in experiment [1], in experiment [2], in experiment [3], in experiment [4] and in experiment [5] was inactive.

In the case of `C=CCOCC(O)CCl` (configuration not stated), the molecule was called inactive in experiment [1], in experiment [2], in experiment [4], in experiment [5], in experiment [7] and in [8]. Moreover, the result in experiment [9] and in [6] was inactive. In addition, in experiment [3], the concentration at half-maximal activity (AC50) was 63 µM (active).

As to `c1ccc(-c2ccccn2)nc1`, the molecule was called inactive in [1], in experiment [3], in [4], in experiment [5], in experiment [7] and in [8]. Besides, the outcome in experiment [6] was inactive. For the same molecule, in experiment [9], the half-maximal activity concentration (AC50) was 20 µM (active).

Consider `O=C(Nc1ccccc1)c1ccccc1O`, for which the call in [1], in experiment [3], in [5] and in experiment [6] was inactive. In addition, the AC50 in experiment [4] is 48.3 µM (active).

As for `OC1CCCC1`, the outcome in experiment [1], in experiment [2], in [3] and in experiment [4] was inactive.

As for `CC(=O)OCCC1CCCCC1`, the molecule was classed as inactive in [1], in experiment [2], in [3], in experiment [4] and in experiment [5].

`CCCCCCCCc1ccc(Nc2ccc(CCCCCCCC)cc2)cc1`: the molecule was classed as inactive in [1], in experiment [2], in [3], in experiment [4], in experiment [5] and in experiment [7]. The outcome in experiment [8] and in [9] was inactive.

Take `C1=Cc2ccccc2C1`: the molecule was called inactive in experiment [1], in experiment [4] and in experiment [6]. Further, the concentration at half-maximal activity (AC50) in experiment [3] was 19.8 µM (active).

With `CCC(Cc1ccccc1)(C(=O)c1ccc(N2CCOCC2)cc1)N(C)C` (configuration not stated), the call in experiment [1], in experiment [2], in experiment [4] and in [5] was inactive. For the same molecule, the AC50 in [3] was 37.2 µM (active).

Turning to `c1cc(C(c2ccc(OCC3CO3)cc2)C(c2ccc(OCC3CO3)cc2)c2ccc(OCC3CO3)cc2)ccc1OCC1CO1` (configuration not stated), the AC50 in experiment [1] was 22 µM (active); in experiment [3] it was 21.1 µM (active); in experiment [4], 25.6 µM (active).

As to `Cc1ccc([N+](=O)[O-])cc1S(=O)(=O)O`, the call in experiment [1], in [2], in [3], in [4] and in [5] was inactive.

In the case of `COC(=O)c1ccccc1OC`, the molecule was classed as inactive in experiment [1], in experiment [3], in experiment [4] and in [6].

`CC(=O)Oc1ccc(C(C)=O)cc1`: the result in experiment [1], in experiment [3], in experiment [4], in [5] and in experiment [6] was inactive.

`CCCCC(CC)COC(=O)c1ccccc1O` (configuration not stated): the molecule was called inactive in experiment [1], in experiment [2], in experiment [3], in experiment [4] and in [5]. Further, the figures for the half-maximal activity concentration (AC50) in experiment [7], in [8] and in experiment [9] were 1.8 µM (active), 17.9 µM (active) and 15.2 µM (active), respectively.

Consider `CCOC(F)(F)C(F)(F)C(F)(F)C(F)(F)F`, for which the molecule was classed as inactive in experiment [1], in [2], in [3], in experiment [4] and in experiment [5].

As for `O=C(Nc1ccccc1SSc1ccccc1NC(=O)c1ccccc1)c1ccccc1`, the call in experiment [1], in experiment [2], in experiment [4] and in [5] was inactive. Moreover, the concentration at half-maximal activity (AC50) in experiment [3] is 29.2 µM (active); in experiment [7], 1.15 µM (active); in [8] it was 9.54 µM (active); in experiment [9] it was 20 µM (active); in [6], 23.4 µM (active).

On to `CCCCCCCC/C=C\CCCCCCCC(=O)O`, for which the molecule was classed as inactive in experiment [1], in [4] and in [5]. For the same molecule, the AC50 in [6] was 21.8 µM (active).

Consider `Oc1ccc(Cl)cc1Cc1cc(Cl)ccc1O`, for which the half-maximal activity concentration (AC50) in experiment [1] is 5.83 µM (active); in experiment [3], 2.75 µM (active); in experiment [4] it was 7.99 µM (active); in [6], 6.86 µM (active). The outcome in experiment [2] was inactive.
